The source of these data is PubChem BioAssay (NCI).

Holding throughout (assay): NCI-60 one-dose screen, 48 h (100 = growth as untreated, 0 = no growth, -100 = all killed)
For experiment [1], the system named is SK-MEL-2 melanoma. Particulars: 10 µM.
Experiment [2] has as its system EKVX NSCLC. Particulars: 10 µM.
Experiment [3] has as its system SN12C renal. The note with it: 10 µM.
Experiment [4] has as its system UO-31 renal. Particulars: 10 µM.
The subject of experiment [5] is TK-10 renal. Particulars: 10 µM unless noted.
The test system of experiment [6] is ACHN renal. The note with it: 10 µM.
Experiment [7] has as its system CAKI-1 renal. The note with it: 10 µM.
Experiment [8] deals with A498 renal. The note with it: 10 µM.
For experiment [9], the system named is CCRF-CEM leukemia. The note with it: 10 µM.
Experiment [10] has as its system MOLT-4 leukemia. Particulars: 10 µM.

Structures are written as SMILES. About 83,000 compounds went through this panel and 20% of them were active in at least one assay; those are over-represented in the sample as a whole.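 The test compound was applied at a single concentration to cells in 96-well plates for 48 hours, and percent growth was recorded.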 Unmarked numbers belong to inactive results. Active and inactive are the calls of the source. Rule for the calls: active = growth percent below 10; inactive = the rest.

For the compound `CCOC(=O)C(O)C(O)C(=O)OCC` (stereo not given), the growth in [1] is 103%; in experiment [2], 111%; in experiment [3] it was 102%; in experiment [4], 97.1%; in [5], 102%; in [6], 109%. The growth in experiment [7] was 101%; in experiment [8] it was 101%; in experiment [9] it was 107%; in experiment [10] it was 104%.
On to `O=[N+]([O-])c1ccc(O)c(S(=O)(=O)O)c1`, for which the growth in [1] was 108%; in [2], 105%; in experiment [3], 90.2%; in experiment [4] it was 116%; in [5], 121%; in experiment [6] it was 95.2%. The growth is 95.9% in [7], 114% in [8], 102% in experiment [9] and 98.4% in experiment [10].
For the compound `O=c1[nH]c(O)c(/C=C2/C=Nc3ccccc32)[nH]1`, the growth in [1] was 104%; in experiment [2], 95%; in experiment [3], 98.3%; in [4] it was 68.7%; in experiment [5], 99.9%; in experiment [6], 87%. Also, the growth in experiment [7] is 106%; in [8] it was 86%; in experiment [9], 58.2%; in experiment [10], 73.7%.
With `CC(=O)Nc1c(C)cc(C)cc1C`, the growth in [1] is 102%; in experiment [2], 101%; in experiment [3], 111%; in experiment [4], 95.5%; in [5], 104%; in [6], 107%. The growth was 91.6% in experiment [7], 109% in [8], 107% in experiment [9] and 97.2% in [10].
Take `CC(=O)OC1CC2C(C)(C)OC3CC(=O)OCC32C2CCC3(C)C(=CCC3c3ccoc3)C12C` (stereo not given): the growth in experiment [1] is 99.5%; in experiment [2], 102%; in experiment [3], 105%; in experiment [4] it was 86.9%; in experiment [5], 107%; in experiment [6], 101%. The growth in experiment [7] is 98.7%; in [8] it was 110%; in experiment [9] it was 101%; in [10] it was 90.8%.
With `COc1ccc(NC(=O)CCl)cc1`, the growth in experiment [1] was 74.9%; in experiment [2], 103%; in experiment [3] it was 67.2%; in [4], 90.9%; in experiment [5], 118%; in [6], 88.8%. Further, the growth in [7] was 97%; in experiment [8], 120%; in experiment [9], 50.5%; in experiment [10] it was 64.4%.
`O=S(=O)(O)c1ccc(Cl)c(Cl)c1`: the growth was 103% in experiment [1]; 91.4% in experiment [2]; 97.9% in experiment [3]; 79.4% in experiment [4]; 100% in experiment [5]; 97.3% in experiment [6]. Also, the growth in experiment [7] was 84.8%; in [8], 99.4%; in experiment [9], 103%; in experiment [10], 109%.
For `CCS(=O)(=O)c1cc(=O)[nH]c(=O)[nH]1`, the growth is 101% in experiment [1]; 91.4% in [2]; 101% in [3]; 90.1% in experiment [4]; 102% in experiment [5]; 96.8% in experiment [6]. The growth is 88.4% in [7], 121% in experiment [8], 110% in [9] and 128% in experiment [10].
With `O=C(CCNNC(=O)c1ccncc1)NCc1ccccc1`, the growth in [1] is 94.3%; in [2] it was 106%; in experiment [3], 97.1%; in experiment [4] it was 91.3%; in [5] it was 133%; in experiment [6], 93%. For the same compound, the growth in experiment [7] was 109%; in experiment [8], 110%; in [9], 5.43% (active); in [10], 99%.
With `O=C(O)c1cc([N+](=O)[O-])ccc1Cl`, the growth in experiment [1] was 97.3%; in experiment [2], 118%; in experiment [3], 95.6%; in experiment [4], 79.9%; in experiment [5] it was 81.2%; in experiment [6], 105%. Also, the growth in experiment [7] is 101%; in experiment [8], 106%; in experiment [9] it was 114%; in [10], 73.2%.
Take `COc1cc2cc(c1Cl)N(C)C(=O)C[C@H](OC(=O)[C@H](C)N(C)C(C)=O)[C@]1(C)O[C@H]1[C@H](C)[C@@H]1C[C@@](O)(NC(=O)O1)[C@H](OC)C=C/C=C(\C)C2`: the growth in [1] was 55.5%; in [2], 31.3%; in experiment [3], 27.6%; in experiment [4], 7.35% (active); in [5], 26.5%; in experiment [6], 16.6%. Moreover, the growth is 6.3% (active) in [7], 4.38% (active) in [8], -7.22% (active) in experiment [9] and 14.2% in [10].
For the compound `CCOC(=O)C(CCC(C)C)C(=O)OCC`, the growth in [1] is 97.5%; in experiment [2] it was 99.3%; in [3], 109%; in experiment [4], 84.7%; in experiment [5], 86.8%; in experiment [6], 101%. For the same compound, the growth in experiment [7] was 100%; in experiment [8] it was 91.3%; in [9], 99.9%; in experiment [10] it was 83.8%.
Take `OC(c1ccccn1)C(O)c1ccccn1` (stereo not given): the growth in [1] was 108%; in experiment [2], 124%; in experiment [3] it was 91.5%; in experiment [4], 89%; in [5], 108%; in [6] it was 98.2%. Also, the growth in experiment [7] was 116%; in [8] it was 95.9%; in experiment [9] it was 104%; in experiment [10] it was 95.1%.
Consider `CCCCOC(OCCCC)c1ccccc1`, for which the growth in [1] was 108%; in experiment [2], 110%; in [3], 101%; in [4] it was 98.4%; in experiment [5], 107%; in experiment [6], 109%. The growth in experiment [7] was 96.3%; in experiment [8], 84.7%; in experiment [9] it was 105%; in experiment [10], 106%.
`Oc1ccc(O)cc1`: the growth was 104% in experiment [1]; 113% in experiment [2]; 106% in [3]; 82% in [4]; 128% in experiment [5]; 85.4% in experiment [6]. Besides, the growth in [7] was 97.9%; in experiment [8], 115%; in experiment [9], 62.7%; in experiment [10], 78.6%.
